Results reported in PubChem BioAssay (NCI).
The panel holds about 83,000 compounds, 20% with a hit somewhere; the sample as a whole holds those more often.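 For each line, cells grew in 96-well plates with the test compound present at a single concentration for 48 hours.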 Calls of active or inactive are those of the source. The calls were made as follows: active = growth percent below 10; inactive = the rest.

Experiments:
Assay in all cases: NCI-60 one-dose screen, 48 h (100 = growth as untreated, 0 = no growth, -100 = all killed)
Details in all cases: 10 µM unless noted
SK-MEL-2 melanoma = system: SK-MEL-2 melanoma
EKVX NSCLC = system: EKVX NSCLC
UO-31 renal = system: UO-31 renal
TK-10 renal = system: TK-10 renal
ACHN renal = system: ACHN renal
CAKI-1 renal = system: CAKI-1 renal
A498 renal = system: A498 renal
CCRF-CEM leukemia = system: CCRF-CEM leukemia
MOLT-4 leukemia = system: MOLT-4 leukemia
SN12C renal = system: SN12C renal

Measured: growth

O=C(Nc1ccc(I)cc1F)c1cc(I)ccc1O
active: SK-MEL-2 melanoma -19.3% | EKVX NSCLC 6.21% | UO-31 renal -9.71% | ACHN renal -5.98% | CAKI-1 renal 3.29% | A498 renal -49.1% | MOLT-4 leukemia -10%
inactive: TK-10 renal 14.7% | CCRF-CEM leukemia 15.3%

CCC(=O)Nc1ccc(-c2nc(-c3cccc(OC)c3)c(-c3ccnc(Br)c3)[nH]2)cc1
inactive: SK-MEL-2 melanoma 70.2% | EKVX NSCLC 64.6% | UO-31 renal 53.9% | TK-10 renal 90.4% | ACHN renal 60.3% | CAKI-1 renal 57.1% | A498 renal 50.5% | CCRF-CEM leukemia 37.1% | MOLT-4 leukemia 44.6%

NCCOc1ncccc1/C=C1\c2ccccc2-c2ccc(C(F)F)cc21
inactive: SK-MEL-2 melanoma 115% | EKVX NSCLC 79.7% | UO-31 renal 31.1% | TK-10 renal 86.6% | CAKI-1 renal 35.5% | A498 renal 47.5%
active: ACHN renal 4.83% | CCRF-CEM leukemia 6.32% | MOLT-4 leukemia 2.92%

Cn1cc(C(=O)c2nc(-c3cn(C)c4ccc(F)cc34)no2)c2cc(F)ccc21
inactive: SK-MEL-2 melanoma 102% | EKVX NSCLC 107% | UO-31 renal 63% | TK-10 renal 108% | ACHN renal 94.1% | CAKI-1 renal 88.9% | A498 renal 113% | CCRF-CEM leukemia 92% | MOLT-4 leukemia 99.6%

CCOC(=O)CCN(C(=O)Nc1ccccc1)C1CCCCC1
inactive: SK-MEL-2 melanoma 119% | EKVX NSCLC 101% | UO-31 renal 118% | TK-10 renal 120% | ACHN renal 110% | CAKI-1 renal 110% | A498 renal 109% | CCRF-CEM leukemia 107% | MOLT-4 leukemia 93.8%

Cc1cc(N2CCCC2)nc(N(CCCNc2ccnc3cc(Cl)ccc23)Cc2ccccn2)n1
active: UO-31 renal 5.6%
inactive: SK-MEL-2 melanoma 71.7% | EKVX NSCLC 66.2% | TK-10 renal 80.3% | ACHN renal 80.8% | CAKI-1 renal 84.4% | A498 renal 42% | CCRF-CEM leukemia 55% | MOLT-4 leukemia 46.7%

O=C(CSc1nc2ccccc2[nH]1)Nc1cccc(Cl)c1
inactive: SK-MEL-2 melanoma 104% | EKVX NSCLC 94.7% | UO-31 renal 77.6% | TK-10 renal 109% | ACHN renal 99.2% | CAKI-1 renal 80.7% | A498 renal 73.3% | CCRF-CEM leukemia 104% | MOLT-4 leukemia 117%

COc1ccc(-c2nc3sc(-c4ccccc4)cn3n2)cc1
inactive: SK-MEL-2 melanoma 59.1% | EKVX NSCLC 62.7% | UO-31 renal 61.7% | TK-10 renal 106% | ACHN renal 67.5% | CAKI-1 renal 60% | A498 renal 43.7% | CCRF-CEM leukemia 64.2% | MOLT-4 leukemia 50.7%

C#C[C@]1(O)CC[C@H]2[C@@H]3CC=C4c5sc(Nc6ccccc6)nc5CC[C@]4(C)[C@H]3CC[C@@]21C
active: A498 renal -37.1% | CCRF-CEM leukemia 6.66% | MOLT-4 leukemia 7.73%
inactive: SK-MEL-2 melanoma 16.7% | EKVX NSCLC 36.3% | UO-31 renal 13.5% | TK-10 renal 56.8% | ACHN renal 20.1% | CAKI-1 renal 21.5%

O=C(N/N=C/c1c(Cl)cccc1Cl)c1ccc(C(F)(F)F)nc1Nc1cccc(C(F)(F)F)c1
inactive: SK-MEL-2 melanoma 26% | EKVX NSCLC 16.9% | CAKI-1 renal 13.8%
active: UO-31 renal 1.91% | TK-10 renal 1.46% | ACHN renal -15.7% | A498 renal -5.26% | CCRF-CEM leukemia -8.45% | MOLT-4 leukemia -12.9%

CN1CCN(c2ccc(-c3ccc4ncc(C#N)c(Nc5ccc(F)c(Cl)c5)c4c3)cn2)CC1
inactive: SK-MEL-2 melanoma 49.7% | EKVX NSCLC 48.4% | UO-31 renal 28.7% | TK-10 renal 34.1% | ACHN renal 17.4% | CAKI-1 renal 27.2% | CCRF-CEM leukemia 37.8% | MOLT-4 leukemia 38.2%
active: A498 renal -7.02%

CNC(=O)c1cc(-n2ccc3cc(NC(=O)c4ccc(N5CCOCC5)c(C(F)(F)F)c4)ccc32)ccn1
inactive: SK-MEL-2 melanoma 91.1% | EKVX NSCLC 83.9% | UO-31 renal 50.2% | TK-10 renal 86.8% | ACHN renal 61.5% | CAKI-1 renal 63.6% | A498 renal 25.9% | CCRF-CEM leukemia 30.1% | MOLT-4 leukemia 34.6%

COc1ccc2sc3c(NCCO)nc4ccccc4c3c(=O)c2c1
inactive: SK-MEL-2 melanoma 107% | EKVX NSCLC 70.3% | UO-31 renal 79.4% | TK-10 renal 103% | ACHN renal 98.1% | CAKI-1 renal 90.5% | A498 renal 48.7% | CCRF-CEM leukemia 75.3% | MOLT-4 leukemia 89.3%

COc1ccc(-c2cnc3ccccc3n2)cc1
inactive: SK-MEL-2 melanoma 112% | EKVX NSCLC 88.2% | UO-31 renal 81.9% | TK-10 renal 91.3% | ACHN renal 97.9% | CAKI-1 renal 84.4% | A498 renal 95% | CCRF-CEM leukemia 97.4% | MOLT-4 leukemia 103%

Cc1nc(NC(=O)COc2ccc(/C=C3\Cc4ccc(Cl)cc4C3=O)cc2)sc1C
inactive: SK-MEL-2 melanoma 97.4% | EKVX NSCLC 103% | TK-10 renal 310% | ACHN renal 93.7% | CAKI-1 renal 86.1% | A498 renal 139% | CCRF-CEM leukemia 100% | MOLT-4 leukemia 83.1%
active: UO-31 renal -88.5%

COc1cc(OCc2cccc(-c3ccc(C(O)c4nccs4)cc3)c2C)cc(OC)c1CNCCNC(C)=O (stereo not given)
inactive: SK-MEL-2 melanoma 122% | EKVX NSCLC 97% | UO-31 renal 89% | TK-10 renal 98.9% | ACHN renal 101% | CAKI-1 renal 93.7% | A498 renal 88.2% | CCRF-CEM leukemia 91.9% | MOLT-4 leukemia 94.9%

COc1ccc(C(Cc2ccccc2)NCCN2CCOCC2)cc1 (stereo not given)
inactive: SK-MEL-2 melanoma 95.9% | EKVX NSCLC 104% | UO-31 renal 84.5% | TK-10 renal 95.4% | ACHN renal 106% | CAKI-1 renal 98.8% | A498 renal 101% | CCRF-CEM leukemia 113% | MOLT-4 leukemia 93.8%

O=C(CCc1nnc(-c2c(Cl)cccc2Cl)o1)c1nc2ccccc2[nH]1
inactive: SK-MEL-2 melanoma 59.4% | EKVX NSCLC 61% | UO-31 renal 52.1% | TK-10 renal 64% | ACHN renal 81.3% | CAKI-1 renal 59.8% | A498 renal 58.4% | CCRF-CEM leukemia 47.3% | MOLT-4 leukemia 20.7%

Cc1c(C(=O)/C=C/Nc2c(Cl)cc(S(N)(=O)=O)cc2Cl)sc2nc3ccccc3n12
inactive: SK-MEL-2 melanoma 109% | EKVX NSCLC 106% | UO-31 renal 89.2% | TK-10 renal 111% | ACHN renal 99% | CAKI-1 renal 98.5% | A498 renal 101% | CCRF-CEM leukemia 102% | MOLT-4 leukemia 106%

[O-][n+]1c2ccccc2[n+]([O-])c2c3ccccc3[nH]c21
inactive: SK-MEL-2 melanoma 61.9% | EKVX NSCLC 30.8% | UO-31 renal 70% | TK-10 renal 41% | ACHN renal 87.5% | CAKI-1 renal 48.1% | CCRF-CEM leukemia 82.3% | MOLT-4 leukemia 98.8%
active: A498 renal -38.5%

NCCCNc1nc2ccc(Cl)cc2c2c(=O)c3cc(F)ccc3sc12
inactive: SK-MEL-2 melanoma 104% | EKVX NSCLC 81.3% | UO-31 renal 46.3% | TK-10 renal 89% | CAKI-1 renal 24.4% | A498 renal 23.4% | CCRF-CEM leukemia 12.1%
active: MOLT-4 leukemia 8.78%

CS(=O)(=O)Nc1cc(-c2ccc3ncnc(Nc4cccc(Cl)c4F)c3c2)cnc1Cl
inactive: SK-MEL-2 melanoma 28.4% | EKVX NSCLC 44.7% | UO-31 renal 28.8% | TK-10 renal 34.8% | ACHN renal 66.5% | CAKI-1 renal 19.8% | CCRF-CEM leukemia 30.4% | MOLT-4 leukemia 27.3%
active: A498 renal -32.5%

Oc1ccc(-c2nc3ccc4[nH]ncc4c3c3c2CCCC3)c2cccnc12
inactive: TK-10 renal 17.4%
active: SK-MEL-2 melanoma 5.36% | EKVX NSCLC -23.1% | UO-31 renal -30.4% | ACHN renal 2.65% | CAKI-1 renal -25.7% | A498 renal -25.7% | CCRF-CEM leukemia 4.86% | MOLT-4 leukemia 5.17%

CCN(CC)CCNc1nc2ccccc2c2c(=O)c3cc(Cl)ccc3sc12
inactive: SK-MEL-2 melanoma 89% | EKVX NSCLC 74.9% | UO-31 renal 43.7% | TK-10 renal 80.1% | ACHN renal 47.6% | CAKI-1 renal 22.6% | MOLT-4 leukemia 25.1%
active: A498 renal -7.91% | CCRF-CEM leukemia 7.05%

COC(=O)/C=C1\S/C(=N\Nc2ccc([N+](=O)[O-])cc2[N+](=O)[O-])N(C2CCCCC2)C1=O
inactive: SK-MEL-2 melanoma 90.5% | EKVX NSCLC 78.5% | UO-31 renal 19.2% | TK-10 renal 60.2% | ACHN renal 42.3% | CAKI-1 renal 57.1% | A498 renal 63.1% | CCRF-CEM leukemia 17.9% | MOLT-4 leukemia 42.7%

COc1cc(C(=O)c2cnc(-c3c[nH]c4cccc(C)c34)[nH]2)cc(OC)c1OC
inactive: SK-MEL-2 melanoma 35% | EKVX NSCLC 29.7% | UO-31 renal 17% | TK-10 renal 43.8% | ACHN renal 26.4%
active: CAKI-1 renal 6.61% | A498 renal -12% | CCRF-CEM leukemia 6.39% | MOLT-4 leukemia 8.85%

COc1cc(CCC[P+](c2ccccc2)(c2ccccc2)c2ccccc2)c(OC)c2c1OCO2
active: SK-MEL-2 melanoma -13.1%
inactive: SN12C renal 29.6% | UO-31 renal 93.9% | TK-10 renal 12.1% | ACHN renal 94.1% | CAKI-1 renal 75.8% | A498 renal 41.5% | CCRF-CEM leukemia 37.8% | MOLT-4 leukemia 44.4%

O=C(Nc1nc2ccc(F)cc2s1)c1cccnc1Nc1ccc(Cl)cc1Cl
inactive: SK-MEL-2 melanoma 43.5% | UO-31 renal 28.5% | TK-10 renal 11.4% | ACHN renal 27.5% | MOLT-4 leukemia 46%
active: EKVX NSCLC 1.03% | CAKI-1 renal -0.286% | A498 renal -4.34% | CCRF-CEM leukemia -3.42%

NCCNc1nc2ccccc2c2c(=O)c3cc(F)ccc3sc12
inactive: SK-MEL-2 melanoma 112% | EKVX NSCLC 78.2% | UO-31 renal 47.3% | TK-10 renal 101% | ACHN renal 54.5% | CAKI-1 renal 45.1% | A498 renal 49.4% | CCRF-CEM leukemia 45.7% | MOLT-4 leukemia 46.6%
